Source: PubChem BioAssay (National Center for Advancing Translational Sciences (NCATS))
DRD3 antagonist: blocks the human D3 dopamine receptor; P35462; D3R cells, DiscoveRx beta-arrestin luminescence, antagonist mode; active compounds read low; max response, negative = inhibition, %; hit rate 2.5% among 360,000; AID 652054; in the data active = max response below about -50%; inconclusive = no clear call, values can overlap the other calls
Target sequence (P35462 whole entry, looked up): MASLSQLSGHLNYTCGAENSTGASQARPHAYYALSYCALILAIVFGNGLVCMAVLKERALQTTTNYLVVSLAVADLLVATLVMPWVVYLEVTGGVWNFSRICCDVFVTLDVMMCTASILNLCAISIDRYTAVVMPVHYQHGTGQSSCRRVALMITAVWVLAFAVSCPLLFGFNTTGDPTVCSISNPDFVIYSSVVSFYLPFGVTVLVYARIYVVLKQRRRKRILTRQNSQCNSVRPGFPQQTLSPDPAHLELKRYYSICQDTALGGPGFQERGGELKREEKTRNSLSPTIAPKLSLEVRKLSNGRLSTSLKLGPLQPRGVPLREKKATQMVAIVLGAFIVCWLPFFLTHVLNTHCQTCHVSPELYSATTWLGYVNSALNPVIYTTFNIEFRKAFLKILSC
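Cells expressing the human receptor were seeded at 1500 cells/well, incubated overnight at 37 degrees C in 5% CO2, then exposed to library compounds with dopamine controls for 90 minutes at 37 degrees C before luminescent detection.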
D1 antag: blocks dopamine activation of the human D1 receptor | HEK293 TREx D1 cells, calcium flux, dopamine EC80; active compounds read low | hit rate 3.2% among 360,000 | activity change, negative = inhibition, % at 10 µM | AID 504652 | P21728; in the data active = activity change below about -30%
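After overnight tetracycline induction at 30 C, force-coupled D1 HEK293 cells took up a no-wash calcium dye at room temperature. Compounds were added and monitored 180 s, and the response to EC80 dopamine was then recorded.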
ERG-DNA inh: blocks human ERG Ets domain binding to DNA; hit rate 0.028% among 370,000; fluorescence polarization, His-ERG Ets domain / labelled DNA; Potency, µM (top dose mostly 76.9 µM), usual class: inhibitors; active = well fitted inhibition curve with a large enough effect in the polarisation, with a control signal flat; inconclusive = small, poorly fitted or top-dose-only effect, or effect the other way, or a change in a side signal; inactive = no such curve, though single readings can be large or run the other way; the % refers to the polarisation;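 also: polarization taken with two DNA probes labelled with fluorescein and Texas red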
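His-tagged ERG Ets domain (1 uM in the protein solution; 300mM KCl, 50mM Tris-HCl, 1mM EDTA, 1mM DTT, pH 7.5) received compound, then a probe mix of 5 nM fluorescein-DNA and 100nM Texas-615-DNA. Fluorescence polarization was read for both dyes.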
D1 ag: human D1 receptor agonism. P21728. HEK293 T-REx D1 cells, calcium flux, agonist mode. activation, % at 2 µM. hit rate 1% among 360,000; in the data active = activation above about 30%
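Tetracycline-induced HEK293 TREx D1 cells, force-coupled to calcium signalling, were dye-loaded with a no-wash calcium kit. Compound was pin-added after a 10 s baseline. Fluorescence was read kinetically at 1 cycle/s for 180 s, with calcium rises flagged as agonism.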
D3 ag: agonists of human D3 dopamine receptor; P35462; D3R DiscoveRx beta-arrestin cells, luminescence, 90 min; max activation, %; hit rate 0.58% among 410,000; AID 652048; in the data active = max activation above about 30%
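Agonist-mode cell screen: cells plated at 1500/well and incubated overnight at 37 °C, then exposed to library compounds for 90 min at 37 °C. Detection reagent was added for 30–60 min at room temperature, and luminescence was read.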
D1 potentiator: potentiators of human D1 dopamine receptor | HEK293 TREx D1 cells, calcium flux, dopamine EC20 potentiation | P21728 | hit rate 0.036% among 360,000 | potentiation, % at 10 µM; in the data active = potentiation above about 30%
Each line names hits and unclear results; the compound was inactive in the other large screens; ! = not confirmed by another sample. Most compounds without a hit are left out; they make up all but 6.1% or so of the library.

CCN(CC)c1ccc2cc(-c3nc(-c4ccccc4F)no3)c(=O)oc2c1	D1 ag 204 (no result: DRD3 antagonist)
O=C(CSc1nc2ccccc2c(=O)n1-c1ccc(F)c(Cl)c1)Nc1ccc2c(c1)CCC2	DRD3 antagonist inconclusive (no result: D1 antag, ERG-DNA inh, D1 ag, D1 potentiator)
CCCCOc1cccc(C2c3c(-c4cc(C)ccc4O)n[nH]c3C(=O)N2CCOC)c1 (stereo unspecified)	D3 ag 42 (no result: DRD3 antagonist)
FC(F)(F)c1cc(Sc2ccccc2)nc(-c2ccccn2)n1	D3 ag 34
C=CCN(CC=C)CCOc1cccc(Oc2ccccc2)c1	DRD3 antagonist -50
O=C(c1ccc(F)cc1)C1CCN(C(=O)c2ccc(Cl)cc2)CC1	none (no result: D1 antag, D1 ag, D1 potentiator)
COCCNC(=O)C1CCN(Cc2cc3ccccc3n2Cc2ccc(C)cc2)CC1	none (no result: DRD3 antagonist)
COc1ccc2c(c1)CCc1c(C(=O)NCc3cccnc3)noc1-2	none
COCCCNC(=O)CSc1nc2cc(S(=O)(=O)N3CCCCC3)ccc2o1	none
CN(C)CCN(Cc1ccco1)C(=O)c1oc2ccccc2c1NC(=O)c1cccc(F)c1	D1 ag 66 (no result: DRD3 antagonist)
Cc1cc(C)nc(NS(=O)(=O)c2ccc(NC(=S)NC(=O)CC(C)C)cc2)n1	DRD3 antagonist inconclusive
CC(=O)N1c2ccc(S(=O)(=O)CCC(=O)O)cc2CC1C (stereo unspecified)	none (no result: D1 antag, D1 ag, D1 potentiator)
O=C(COc1ccccc1)Nc1ccc(NC(=O)c2ccco2)cc1	D1 antag -73
Cc1cc(S(=O)(=O)C(CNC(=O)c2ccc(OC(C)C)cc2)c2cccs2)ccc1F (stereo unspecified)	D1 antag -74 (no result: DRD3 antagonist)
CCc1c(C)sc(NC(=O)c2cccs2)c1C(=O)OC(C)C	DRD3 antagonist -54.3 (no result: ERG-DNA inh)
Cn1nnnc1SCCNCc1ccccc1OCc1ccc(Cl)cc1	none
CCOc1cccc(NC(=O)c2ccc(S(=O)(=O)N(C)C)cc2)c1	D1 antag -43
Cc1cc(Cl)cc(Cl)c1OCCN1CCCC1	D1 antag -31
CCN(C(=O)c1cc(S(=O)(=O)N2CCCCC2)c[nH]1)c1ccc(OC)cc1	none
CN(c1ccccc1C(=O)Nc1cccc(Cl)c1Cl)S(C)(=O)=O	DRD3 antagonist -57.2
COc1cc(/C=N/NC(=O)c2nc(-c3ccccc3)n(-c3ccccc3)n2)ccc1O	none
O=C(Nc1cccnc1)c1ccc(Br)c(S(=O)(=O)N2CCCC2)c1	none
COC(=O)CN1C(=O)[C@H]2[C@@H](c3ccc(C)o3)N3C(=O)CN(Cc4ccccn4)C(=O)[C@@]3(Cc3ccccc3)[C@H]2C1=O	D3 ag 39
O=C(Nc1ccc2c(c1)OCCO2)C(CCc1ccccc1)N1CCN(C/C=C/c2ccccc2)CC1 (stereo unspecified)	DRD3 antagonist -109 (no result: D1 antag, ERG-DNA inh, D1 ag, D1 potentiator)
CCOc1cc(/C=N\NC(=O)c2ccc(C)nc2)ccc1OC(=O)c1ccc(F)cc1	none
Cc1nn(Cc2ccc(C(=O)Nc3nccs3)cc2)c(C)c1Cl	none
CC(=O)Nc1ccc(-c2ccnc3c2CC(C)(C(=O)Nc2ccc(C(C)C)cc2)O3)cc1 (stereo unspecified)	none (no result: D1 antag, ERG-DNA inh, D1 ag, D1 potentiator)
O=C(NCCc1ccccc1)c1ccc2[nH]c(=O)c(=O)[nH]c2c1	none
CCn1c(=O)cc(SCC(=O)NCCCN2CCN(c3ccccc3F)CC2)c2ccccc21	DRD3 antagonist -81.5, D1 antag -80.6, D1 ag 30.0
COc1ccc(-c2cc(C(=O)N3CCN(c4ccccn4)CC3)c3ccccc3n2)cc1	D3 ag 33
CC(C)(CCC(=S)N1CCOCC1)c1ccccc1	none (no result: D1 antag, D1 ag, D1 potentiator)
O=C(/C=C/NNC(=O)c1ccccc1)c1ccccc1	DRD3 antagonist -53
COc1cccc(OCc2ccc(Cn3nc(NC(=O)NCCc4ccc(OC)c(OC)c4)c4ccccc43)cc2)c1	DRD3 antagonist -108 (no result: D1 antag, ERG-DNA inh, D1 ag, D1 potentiator)
CC(=O)Nc1ccc(S(=O)(=O)NCCc2cc3ccc(C)c(C)c3[nH]c2=O)cc1	none
CCOc1ccc(-n2ccnc(SCC(=O)NCc3cccc(OC)c3)c2=O)cc1	DRD3 antagonist -60
Cc1ccc(-c2csc3nc[nH]c(=O)c23)cc1	none
O=C(CS(=O)c1ccc(C(F)(F)F)cc1[N+](=O)[O-])Oc1ccccc1 (stereo unspecified)	DRD3 antagonist inconclusive
C/C(Cl)=C\Cn1c(N2CCCCCC2)nc2c1c(=O)n(C)c(=O)n2C	none
CCCn1nnc(NC(=O)/C=C/c2ccc(C(C)C)cc2)n1	D1 ag 38
Cc1cc(O)c2c(C)c(CC(=O)NCc3ccccc3Cl)c(=O)oc2c1	D1 antag -35 (no result: DRD3 antagonist)
CCN(CC(=O)NCc1cccs1)C(=O)c1cccc(S(=O)(=O)Nc2ccc(F)cc2)c1	none (no result: D1 antag, D1 ag, D1 potentiator)
COC(=O)c1ccccc1NC(=O)CSc1nc(Nc2ccccc2)nc(N2CCOCC2)n1	none
C[C@]12c3[nH]c4ccc(Cl)cc4c3CCN1C(=O)[C@@H](CC(=O)NCC13CC4CC(CC(C4)C1)C3)C[C@@H]2C(=O)N1CCCCC1	none (no result: D1 antag, D1 ag, D1 potentiator)
CCN(CC)CCCNC(=S)N1CCC(c2nc3ccccc3[nH]2)CC1	none
COc1ccccc1C(=O)NNC(=S)Nc1ccccc1	DRD3 antagonist inconclusive, D1 antag -30.6
Cc1ccc(Cl)cc1NC(=O)N1CCC(CN2CCc3ccccc3C2)CC1	none (no result: DRD3 antagonist)
Cc1cccc(NC(=O)C2CCN(S(=O)(=O)c3ccc4c(c3)OCCCO4)CC2)n1	none
CCc1nnc(NC(=O)c2ccc(S(=O)(=O)N3CCCCCC3)cc2)s1	DRD3 antagonist inconclusive
O=C(N/N=C/c1ccc(N2CCOCC2)cc1)c1ccc(O)cc1	D1 antag -54.6
N#CC1=C(N)N=C(SCc2cccc3ccccc23)C(C(N)=O)C12CCCCC2 (stereo unspecified)	none
CN(C)CC/C=C1/c2cc(F)ccc2Sc2ccc(Cl)cc21	DRD3 antagonist -84 (no result: D1 antag, D1 ag, D1 potentiator)
CN(C)CCCC1Sc2ccccc2Sc2ccccc21 (stereo unspecified)	DRD3 antagonist -69.1 (no result: D1 antag, D1 ag, D1 potentiator)
CNCCOc1ccc(Cl)c(Cl)c1	DRD3 antagonist -61.6
Fc1ccc(C2=CC(c3ccc(Br)o3)n3ncnc3N2)cc1 (stereo unspecified)	none
O=S(=O)(Cc1ccccc1)N1CCN(c2ncccn2)CC1	D1 antag -50.8
COc1ccccc1N1C(=O)C2C(C(=O)c3ccccc3)=NN(c3ccccc3OC)C2C1=O (stereo unspecified)	D1 ag 78
CCCc1cc(NCCCN(C)C)n2c(nc3ccccc32)c1C#N	D1 antag -38.0
CSCC(C)N1CCC(Oc2cccc(C(=O)NCc3ccccn3)c2)CC1 (stereo unspecified)	D1 antag -63
CC1(C(=O)NCc2ccc(Cl)c(Cl)c2)Oc2cccnc2NC1=O (stereo unspecified)	D1 ag 32
COc1ccc(C(=O)N[C@H](C(=O)NCc2ccc(C)cc2)C(C)C)cc1	none
Cc1cc(N2CCN(c3ccccn3)CC2)n2nc(C)nc2n1	none (no result: D1 antag, D1 ag, D1 potentiator)
O=C(NCCc1c[nH]c2ccccc12)c1cncc(Br)c1	D1 antag -35
CN(C)c1ccc(O)c2c1C[C@H]1C[C@H]3[C@H](N(C)C)C(=O)C(C(N)=O)=C(O)[C@@]3(O)C(=O)C1=C2O	D3 ag 73.3! (no result: DRD3 antagonist, D1 antag, ERG-DNA inh, D1 ag, D1 potentiator)
